Most compounds without a hit are left out; they make up all but 21% or so of the library.
Pf growth 96h – inhibits malaria parasite growth, 96 h | AID 504834 | P. falciparum luciferase reporter growth, 96 h | Potency, µM (top dose mostly 28.7 µM), usual class: inhibitors | 320,000 compounds, 6.9% hits
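96 h incubation, 37 C, 5% CO2, of luciferase-reporter P. falciparum-infected RBCs (2% hematocrit, 0.05% parasitemia final) with test compounds; endpoint luminescence.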
Pf growth 48h – inhibits P. falciparum growth in the first generation, 48 h. 310,000 compounds, 5.9% hits. Potency, µM (highest dose often 28.7 µM), hits mostly inhibitors. P. falciparum luciferase growth in erythrocytes, 48 h
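Compounds are pin-transferred into medium, infected erythrocytes (2% hematocrit, 0.1% parasitemia final) are added, and plates sit one parasite generation at 37 C in 5% CO2. Detection reagent is then added and luminescence measured.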
Shiga toxin inh – blocks Shiga toxin action in Vero cells | AID 2315 | 290,000 compounds, 9.2% hits | inhibition, % at 38.7 µM | Vero cells, Shiga toxin protein synthesis inhibition reporter; in the data active = inhibition mostly above about 28%, no sharp cut-off; inactive = mostly below about 43%
Cycloheximide cs – counter-screen for Shiga toxin inhibitors: cycloheximide protein synthesis inhibition; AID 2314; max response, %; 300,000 compounds, 12% hits; cell reporter, cycloheximide protein synthesis inhibition counterscreen; in the data active = max response mostly above about 13%, no sharp cut-off; inactive = mostly below about 14%; note: read at 38.3 µM for the half of the compounds with a filed dose
Of the large screens only hits and unclear results are named; the others gave an inactive call. Unless noted, calls come from the whole dose curve; as a rule, active = well fitted inhibition curve with a large enough effect; inconclusive = small, poorly fitted or top-dose-only effect, or another doubt; inactive = no such curve, though single readings can be large or run the other way.

Cc1ccsc1/C=N/NC(=O)c1ccc2ccccc2c1	Pf growth 96h inconclusive, Shiga toxin inh 73, Cycloheximide cs 44
CSc1c(CC(=O)NCCCO)n(Cc2ccccc2)c2ccccc12	Pf growth 96h 9.3µM
Cc1cccc(NC(=O)C(NS(=O)(=O)c2ccc3c(c2)CCC(=O)N3)c2ccccc2)n1 (configuration not stated)	Pf growth 96h 10µM
Cn1cccc1CNC(=O)Nc1ccc(Cl)cc1	Shiga toxin inh 59, Cycloheximide cs 49
COc1ccc2[nH]c(=O)c(CN(CC3CCCO3)C(=O)Nc3ccc(F)cc3)cc2c1 (configuration not stated)	none
O=C(COC(=O)C1(c2ccccc2F)CCCC1)N1CCNC1=O	Pf growth 48h inconclusive (no result: Shiga toxin inh, Cycloheximide cs)
COc1ccc(OC)c(C2=NOC(C(=O)Nc3cccnc3)C2)c1 (configuration not stated)	Pf growth 96h 12µM
O=C(CNS(=O)(=O)c1ccc(F)cc1)N1CCCCCC1	none
CCCCc1ccc(NC(=O)CSC2=NN3CCCC(=O)N=C3S2)cc1	Pf growth 96h 2.08µM
CCn1cnc2cc([N+](=O)[O-])ccc21	Pf growth 48h inconclusive
C(=C\c1nc(-c2ccncc2)no1)/c1ccccc1	none
Cc1nn(CC(=O)Nc2ccc(Br)cc2F)c(=O)c2cccn12	Pf growth 96h inconclusive
CN(C)CCCNC(=O)/C(=C/c1ccc(-c2ccc([N+](=O)[O-])cc2)o1)NC(=O)c1ccccc1	Pf growth 96h inconclusive, Pf growth 48h inconclusive
CN(Cc1ccccc1)Cc1nc2c([nH]1)c(=O)n(C)c(=O)n2C	Pf growth 96h 10µM, Pf growth 48h inconclusive
CCCc1nnc(NC(=O)c2cn(CC)c3cc(N4CCN(C)CC4)c(F)cc3c2=O)s1	Pf growth 96h 1.2µM, Pf growth 48h 0.37µM
CCN(CC)CCCNC(=O)CN1N=C(c2ccc(OC)cc2)CCC1=O	none
O=C(Nc1cccc(N2C(=O)C=CC2=O)c1)c1cccs1	none (no result: Shiga toxin inh, Cycloheximide cs)
FC(F)(F)c1cnc(Sc2nnc(-c3cccs3)n2CC2CCCO2)c(Cl)c1 (configuration not stated)	Pf growth 48h 7.4µM (no result: Pf growth 96h)
Cc1ccc(C(=O)NC(c2ccccc2)C(Cl)Cl)cc1 (configuration not stated)	Pf growth 96h inconclusive, Cycloheximide cs 15
Cn1nnnc1SCc1ccc(CSc2nnnn2C)cc1	none
O=C(CC1CCCC1)Nc1nc2ccccc2[nH]1	Cycloheximide cs 27.8
O=c1[nH]c(CSc2ccccn2)nc2c1oc1ccccc12	Shiga toxin inh 91.3, Cycloheximide cs 48.7
COc1ccccc1CNc1nc(C)c(C(=O)N(C)C)s1	none
CCCSc1nnc(NC(=O)Nc2ccc(C)cc2)s1	Pf growth 96h inconclusive
Cc1ccc(S(=O)(=O)c2cn(C)c3cc(N4CCN(C)CC4)c(F)cc3c2=O)cc1	Pf growth 96h inconclusive
Fc1ccc(NC(=S)NCCc2ccccn2)cc1	none
Nc1nc(C(=O)N2CCOCC2)nn1C(=O)c1ccc(Cl)cc1	Pf growth 96h 10µM
CCN(CC(=O)Nc1c(F)cccc1F)C(=O)CCCNC(=O)c1ccc(Cl)cc1	Pf growth 96h inconclusive (no result: Shiga toxin inh, Cycloheximide cs)
Cc1nc(CNC(=O)c2ccccc2OC2CCN(S(C)(=O)=O)CC2)cs1	Pf growth 96h inconclusive
O=C(c1cc(COc2ccc(F)cc2Cl)on1)N1CC[C@@H]2CCCC[C@H]2C1	none
Cc1ccsc1/C=N/NC(=O)Nc1ccccc1	Shiga toxin inh 57, Cycloheximide cs 31
FC(F)(F)c1nc(SCc2ccc(Cl)cc2Cl)n[nH]1	Cycloheximide cs 20
CC(=O)Nc1ccc(NC(=O)c2cc(=O)c3ccccc3o2)cc1	none
Cc1cc(C)n(-c2ccc(NC(=O)C3CCN(Cc4ccccn4)CC3)cc2)n1	Pf growth 96h inconclusive, Pf growth 48h inconclusive
Cc1ccc(-c2nc(-c3ccccn3)no2)cc1[N+](=O)[O-]	Shiga toxin inh 54.7, Cycloheximide cs 37.0
CC(=O)Nc1ccc(S(=O)(=O)NC(CSc2ccc(C(=O)O)cc2[N+](=O)[O-])C(=O)O)cc1 (configuration not stated)	none
O=C(NNc1nc2ccc(F)cc2s1)c1cccc(F)c1	Pf growth 96h inconclusive, Pf growth 48h inconclusive, Shiga toxin inh 85, Cycloheximide cs 42
Cc1cc(C)c(CN2CCC(CO)(CCOc3ccccc3)CC2)cc1C	Pf growth 48h 6.57µM
O=C(Nc1ccc(NC(=O)c2cccc([N+](=O)[O-])c2)cc1)c1cccc([N+](=O)[O-])c1	Pf growth 48h inconclusive, Cycloheximide cs 30.3 (no result: Shiga toxin inh)
CCOC(=O)CN(C(=O)CSc1nnc2c(n1)[nH]c1c(C)cc(C)cc12)c1ccccc1	Pf growth 96h inconclusive (no result: Pf growth 48h)
NNC(=O)c1cc2ccccc2cc1NS(=O)(=O)c1ccccc1	Pf growth 96h inconclusive, Pf growth 48h 5.9µM
COc1ccc(S(=O)(=O)N2CCCCC2)cc1NC(=O)CNc1ccc(F)cc1C	Pf growth 48h inconclusive (no result: Shiga toxin inh, Cycloheximide cs)
Cc1nc2ccc(NC(=O)N(C(C)C)C(C)C)cc2s1	Shiga toxin inh 53, Cycloheximide cs 35 (no result: Pf growth 48h)
O=S(=O)(c1cccs1)N1CCN(S(=O)(=O)c2cccs2)CC1	Pf growth 96h inconclusive
O=C(Nc1nccs1)c1ccc(-c2ccccc2Cl)o1	Pf growth 48h inconclusive, Shiga toxin inh 76.3, Cycloheximide cs 44.1
CCOc1ccc2nc(SCC#N)c(C#N)cc2c1	Cycloheximide cs 22

Screening data (PubChem BioAssay)
